Results filed as inconclusive are left out. Activity calls are given as the source filed them. Unless noted, calls come from the whole dose curve; as a rule, active = well fitted curve in the direction sought with a large enough effect in the repeat runs; inconclusive = weak or mixed curves; inactive = no such curve, though single readings can be large; an effect the other way counts as inactive or inconclusive.
How the values were obtained:
[1] = qHTS assay to identify small molecule agonists of the sonic hedgehog signaling (Shh) pathway - cell viability counter screen (AID 1259366); note: nearly all actives have a fitted effect of over 50% in size; note: potency is the fitted concentration of half-maximal effect
Method in brief: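 Cytotoxicity counter screen run in the same wells as the Shh reporter assay. NIH/3T3 cells carrying a Gli1 response element–driven luciferase were treated with DMSO-dissolved compounds for 24hr, and live-cell protease activity was measured with CellTiter-Fluor.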

[2] = qHTS assay to identify small molecule antagonists of the sonic hedgehog signaling (Shh) pathway - cell viability counter screen (AID 1259367); note: nearly all actives have a fitted effect of over 55% in size; note: potency is the fitted concentration of half-maximal effect
Method in brief: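 Cells: 3T3 Gli1-Luc, 2,000/well, 4 hr pre-incubation. Compounds in DMSO, then conditioned medium. Incubation 24 hr, 37C, 5% CO2. CellTiter-Fluor at 23 hr, 1 hr, fluorescence.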

[3] = qHTS assay to identify small molecule agonists of the sonic hedgehog signaling (Shh) pathway (AID 1259368; calls by dose curve;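 note: NIH/3T3-derived 3T3Gli1-Luc cells carrying a stable Gli1-driven firefly luciferase reporter; series mostly up to about 92 µM; nearly all actives have a fitted effect of over 15% in size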)
Method in brief: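 A Gli1 transcriptional response element controlled firefly luciferase in 3T3Gli1-Luc cells. Compounds and a positive control were added 4 hr after plating, and cells were incubated a further 24 hr at 37 C before luminescence detection.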

[4] = qHTS assay to identify small molecule antagonists of the sonic hedgehog signaling (Shh) pathway (AID 1259369; calls by dose curve; note: nearly all actives have a fitted effect of over 45% in size)
Method in brief: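 For antagonist detection, the reporter line received test compounds together with conditioned medium, incubated 24hr at 37 C, 5% CO2, then luminescence was recorded following 30min room-temperature luciferase reagent incubation.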

[5] = qHTS assay to identify small molecule agonists of the androgen receptor (AR) signaling pathway in the presence of an antagonist - cell viability counter screen (AID 1259379);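 note: MDA-kb2 human breast cancer cells carrying an MMTV luciferase reporter; series mostly up to about 92 µM; nearly all actives have a fitted effect of over 25% in size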
Method in brief: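 Seed MDA-kb2 at 3,000 cells/well; incubate 5 hr, 37C, 0% CO2. Add nilutamide to 3.0uM final, then pin compounds at 15 concentrations. Incubate 16 hr. Add CellTiter-Fluor at 15 hr, read fluorescence after 1 hr.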

[6] = qHTS assay to identify small molecule agonists of the estrogen receptor beta (ER-beta) signaling pathway - cell viability counter screen (AID 1259380); note: nearly all actives have a fitted effect of over 30% in size
Method in brief: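 CellTiter-Glo read, 30 min RT, same wells as bla assay; cells ER-beta-UAS-bla HEK293T; 16 hr compound, 37C; medium 2% charcoal-stripped FBS.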

[7] = qHTS assay to identify small molecule antagonists of the estrogen receptor beta (ER-beta) signaling pathway - cell viability counter screen (AID 1259382);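 note: HEK293T cells carrying ER-beta-UAS-bla reporter stimulated with estradiol; series mostly up to about 92 µM; nearly all actives have a fitted effect of over 55% in size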
Method in brief: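 In this multiplexed counter screen, cells were seeded at 2,000 per well in medium with 2% charcoal-stripped FBS and incubated 6 hr before compound and 1nM final E2 were added. Sixteen hours later, ATP-based luminescence reported viability.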

[8] = biological target: Androgen receptor (Homo sapiens) (UniProt P10275); assay: qHTS assay to identify small molecule agonists of the androgen receptor (AR) signaling pathway in the presence of an antagonist (AID 1259381; calls by dose curve; note: nearly all actives have a fitted effect of over 15% in size)
Method in brief: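 Test compounds at 15 concentrations were incubated for 16hr with MDA-kb2 reporter cells in presence of 3.0uM nilutamide (final). Signal: ONE-Glo luciferase luminescence.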

[9] = biological target: Estrogen receptor beta (Homo sapiens) (UniProt Q92731); assay: qHTS assay to identify small molecule agonists of the estrogen receptor beta (ER-beta) signaling pathway (AID 1259377; active = well fitted activation curve with a large enough effect in the signal ratio in the repeat runs, not every such curve was filed as active; the % refers to the signal ratio)
Method in brief: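 HEK293T ER-beta-UAS-bla; 2% charcoal-stripped FBS; cells pre-incubated 6 hr, compound 16 hr, 37C/5% CO2; LiveBLAzer B/G FRET substrate 2 h RT; fluorescence intensity read.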

[10] = biological target: Estrogen receptor beta (Homo sapiens) (UniProt Q92731); assay: qHTS assay to identify small molecule antagonists of the estrogen receptor beta (ER-beta) signaling pathway (AID 1259378; active = well fitted inhibition curve with a large enough effect in the signal ratio in the repeat runs, not every such curve was filed as active; the % refers to the signal ratio)
Method in brief: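 Antagonist mode: compounds added to beta-lactamase reporter HEK293T ER-beta-UAS cells stimulated with E2 (1nM final), 16 hr at 37C. LiveBLAzer B/G FRET substrate, 2 hours room temperature, fluorescence read-out.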
% is set by controls: 0 for no effect and ±100 for the full control effect.

Androgen receptor (Homo sapiens), sequence (P10275 whole entry, looked up): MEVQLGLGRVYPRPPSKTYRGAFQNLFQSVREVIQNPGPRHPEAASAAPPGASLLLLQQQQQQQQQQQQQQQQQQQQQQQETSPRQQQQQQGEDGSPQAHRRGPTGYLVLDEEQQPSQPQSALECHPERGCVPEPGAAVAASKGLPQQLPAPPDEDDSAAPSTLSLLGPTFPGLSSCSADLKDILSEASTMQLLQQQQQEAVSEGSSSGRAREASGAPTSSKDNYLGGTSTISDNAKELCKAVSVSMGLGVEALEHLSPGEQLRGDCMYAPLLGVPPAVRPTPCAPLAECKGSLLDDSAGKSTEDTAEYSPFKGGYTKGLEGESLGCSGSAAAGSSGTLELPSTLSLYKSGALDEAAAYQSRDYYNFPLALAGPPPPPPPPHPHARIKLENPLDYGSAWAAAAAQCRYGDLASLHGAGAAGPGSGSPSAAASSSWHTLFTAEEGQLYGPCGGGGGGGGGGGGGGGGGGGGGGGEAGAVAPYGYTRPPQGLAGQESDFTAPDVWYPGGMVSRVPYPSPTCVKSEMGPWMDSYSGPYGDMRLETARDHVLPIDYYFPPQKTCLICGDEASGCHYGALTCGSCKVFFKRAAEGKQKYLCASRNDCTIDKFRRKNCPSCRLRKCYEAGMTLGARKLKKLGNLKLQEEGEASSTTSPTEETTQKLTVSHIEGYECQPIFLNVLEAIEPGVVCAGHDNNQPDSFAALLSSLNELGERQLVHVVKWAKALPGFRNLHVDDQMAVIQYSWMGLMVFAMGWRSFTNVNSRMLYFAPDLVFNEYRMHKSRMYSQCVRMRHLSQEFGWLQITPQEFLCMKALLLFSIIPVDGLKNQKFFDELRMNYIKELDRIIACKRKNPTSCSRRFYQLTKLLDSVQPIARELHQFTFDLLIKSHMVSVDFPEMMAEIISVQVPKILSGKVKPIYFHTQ
Estrogen receptor beta (Homo sapiens), sequence (Q92731 whole entry, looked up): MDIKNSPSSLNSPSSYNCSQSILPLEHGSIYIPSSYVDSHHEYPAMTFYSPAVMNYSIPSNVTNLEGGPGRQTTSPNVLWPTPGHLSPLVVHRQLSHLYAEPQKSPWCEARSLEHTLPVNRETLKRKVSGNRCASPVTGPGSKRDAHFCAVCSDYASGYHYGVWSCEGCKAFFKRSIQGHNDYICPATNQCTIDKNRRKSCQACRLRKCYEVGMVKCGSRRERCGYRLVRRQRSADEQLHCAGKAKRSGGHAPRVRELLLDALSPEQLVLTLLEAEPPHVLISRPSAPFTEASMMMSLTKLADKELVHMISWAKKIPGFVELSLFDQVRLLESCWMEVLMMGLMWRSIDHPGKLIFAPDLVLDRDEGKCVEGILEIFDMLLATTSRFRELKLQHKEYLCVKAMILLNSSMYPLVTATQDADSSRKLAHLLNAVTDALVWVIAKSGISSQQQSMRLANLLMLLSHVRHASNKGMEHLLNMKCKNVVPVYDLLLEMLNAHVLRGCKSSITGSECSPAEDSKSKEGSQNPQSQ

Nc1c(NC/C=C\COc2cc(CN3CCCCC3)ccn2)c(=O)c1=O
active: Potency [1] 5.17 µM | Potency [2] 5.17 µM
inactive: activity change [3] -1% [at 18.9 µM] | activity change, negative = inhibition [4] 0.103% [at 19 µM] | activity change, negative = cytotoxicity [5] -0.565% [at 19 µM] | activity change, negative = cytotoxicity [6] 1.31% [at 19 µM] | activity change, negative = cytotoxicity [7] 0.149% [at 19 µM]

OC(CCN1CCCCC1)(c1ccccc1)c1ccccc1
inactive: Potency [1] | Potency [2] | outcome [3] | Potency [4] | Potency [5] | outcome [6] | outcome [8] | outcome [7]

O=C(O)/C=C/c1ccccc1
inactive: Potency [1] | Potency [2] | outcome [3] | Potency [4] | Potency [5] | outcome [6] | outcome [7]

CCOC(=O)CC(CC(=O)OCC)(OC(C)=O)C(=O)OCC
inactive: Potency [1] | Potency [2] | outcome [3] | Potency [4] | Potency [5] | outcome [6]

CCC(=O)OCCC(C)CCC=C(C)C (stereo not drawn)
inactive: Potency [1] | Potency [2] | outcome [3] | Potency [4] | Potency [5] | outcome [6] | outcome [7]

O=P(O)(O)OCC(O)CO (stereo not drawn)
inactive: Potency [1] | Potency [2] | outcome [3] | Potency [4] | Potency [5] | outcome [6] | outcome [7]

O=C(O)c1ccccc1C(=O)OCc1ccccc1
inactive: Potency [1] | Potency [2] | outcome [3] | Potency [4] | Potency [5] | outcome [6] | outcome [8] | outcome [7]

COc1cc(C=O)ccc1OC(=O)C(C)C
inactive: Potency [1] | Potency [2] | outcome [3] | Potency [4] | Potency [5] | outcome [6] | outcome [7]

CC(=O)OC[C@H]1O[C@@H](OC(C)=O)[C@H](OC(C)=O)[C@@H]1OC(C)=O
inactive: Potency [1] | Potency [2] | outcome [3] | Potency [4] | Potency [5] | outcome [6] | outcome [8] | outcome [7]

F[Si-2](F)(F)(F)(F)F
inactive: Potency [1] | Potency [2] | outcome [3] | Potency [4] | Potency [5] | outcome [6] | outcome [7]

CCCCCCCCOC(C)=O
inactive: Potency [1] | Potency [2] | outcome [3] | Potency [4] | Potency [5] | outcome [6] | outcome [7]

CCC(=O)c1ccc(O)cc1
inactive: Potency [1] | Potency [2] | outcome [3] | Potency [4] | Potency [5] | outcome [6] | outcome [7]

Nc1nc(=O)n([C@@H]2O[C@H](CO)[C@@H](O)[C@@H]2F)cc1I
inactive: Potency [1] | Potency [2] | outcome [3] | Potency [4] | Potency [5] | outcome [6]

Cc1ccc(C(=O)C(=O)O)cc1C
inactive: Potency [1] | Potency [2] | outcome [3] | Potency [4] | Potency [5] | outcome [6] | outcome [7]

CC(=O)OCC(=O)[C@@]1(O)[C@H](OC(C)=O)C[C@H]2[C@@H]3CCC4=CC(=O)C=C[C@]4(C)[C@@]3(F)[C@@H](O)C[C@@]21C
inactive: Potency [1] | Potency [2] | outcome [3] | Potency [4] | Potency [5] | outcome [6] | outcome [7]

CN(C)CCOCCN(C)CCO
inactive: Potency [1] | Potency [2] | outcome [3] | Potency [4] | Potency [5] | outcome [6] | outcome [7]

CC(C)COC(=O)CCCCC(=O)OCC(C)C
inactive: Potency [1] | Potency [2] | outcome [3] | Potency [4] | Potency [5] | outcome [6] | outcome [7]

C=C(C)C(=O)OC
inactive: Potency [1] | Potency [2] | outcome [3] | Potency [4] | Potency [5] | outcome [6] | outcome [7]

CCCCCC1Nc2cc(C(F)(F)F)c(S(N)(=O)=O)cc2S(=O)(=O)N1 (stereo not drawn)
inactive: Potency [1] | Potency [2] | outcome [3] | Potency [4] | Potency [5] | outcome [6] | outcome [7]

CC(=O)N(CC(O)CO)c1c(I)c(C(=O)NCC(O)CO)c(I)c(C(=O)NCC(O)CO)c1I (stereo not drawn)
inactive: Potency [1] | Potency [2] | outcome [3] | Potency [4] | Potency [5] | outcome [6] | outcome [7]

SCCSCCS
inactive: Potency [1] | Potency [2] | outcome [3] | Potency [4] | Potency [5] | outcome [6] | outcome [7]

O=C(O)CCNC(=O)c1ccccc1
inactive: Potency [1] | Potency [2] | outcome [3] | Potency [4] | Potency [5] | outcome [6]

C=C(C)[C@@H]1CC[C@@H](C)C[C@@H]1O
inactive: Potency [1] | Potency [2] | outcome [3] | Potency [4] | Potency [5] | outcome [6] | outcome [7]

COc1ccc(NS(=O)(=O)c2ccc(N)cc2)nn1
inactive: Potency [1] | Potency [2] | outcome [3] | Potency [4] | Potency [5] | outcome [6]

CC(=O)/C=C/c1ccco1
inactive: Potency [1] | Potency [2] | outcome [3] | Potency [4] | Potency [5] | outcome [6]

Cc1cccc(C(=O)O)c1[N+](=O)[O-]
inactive: Potency [1] | Potency [2] | outcome [3] | Potency [4] | Potency [5] | outcome [6] | outcome [7]

O=CO
inactive: viability change, negative = cytotoxic [1] 5.23% [at 8.39 µM] | viability change, negative = cytotoxic [2] 1.7% [at 8.39 µM] | activity change [3] -0.175% [at 8.39 µM] | activity change, negative = inhibition [4] 8.06% [at 8.39 µM] | activity change, negative = cytotoxicity [5] 0.727% [at 8.39 µM] | activity change, negative = cytotoxicity [6] 0.536% [at 8.39 µM] | activity change, negative = cytotoxicity [7] 7.25% [at 8.39 µM]

Cc1nc([N+](=O)[O-])cn1-c1ccc([N+](=O)[O-])cc1
inactive: Potency [1] | Potency [2] | outcome [3] | Potency [4] | Potency [5] | outcome [6] | outcome [7]

CN(C1CCCCC1)S(=O)(=O)c1ccccc1N
inactive: Potency [1] | Potency [2] | outcome [3] | Potency [9] | Potency [5] | outcome [6]

O=S1(=O)CCCC1
inactive: Potency [1] | Potency [2] | outcome [3] | Potency [9] | outcome [10] | Potency [5] | outcome [6] | outcome [7]

BrC/C=C/CBr
inactive: viability change, negative = cytotoxic [1] 0.645% [at 19 µM] | viability change, negative = cytotoxic [2] -1.72% [at 19 µM] | activity change [3] -1.5% [at 18.9 µM] | activation [9] 0.425% [at 19 µM] | activity, negative = inhibition [10] 8.47% [at 19 µM] | activity change, negative = cytotoxicity [5] 0.671% [at 19 µM] | activity change, negative = cytotoxicity [6] 4.89% [at 19 µM]

CCCCOC(=O)C(C)OC(=O)CCC (stereo not drawn)
inactive: Potency [1] | Potency [2] | outcome [3] | Potency [4] | Potency [5] | outcome [6] | outcome [7]

CCCCCCCCCOCC1CO1 (stereo not drawn)
inactive: Potency [1] | Potency [2] | outcome [3] | Potency [9] | outcome [10] | Potency [5] | outcome [6]

C[C@H](CCC(=O)NCC(=O)O)[C@H]1CC[C@H]2[C@@H]3[C@H](O)C[C@@H]4C[C@H](O)CC[C@]4(C)[C@H]3C[C@H](O)[C@]12C
inactive: Potency [1] | Potency [2] | outcome [3] | Potency [9] | outcome [10] | Potency [5] | outcome [6]

CCCCCCCCCCCCCCCCI
inactive: viability change, negative = cytotoxic [1] 5% [at 19 µM] | viability change, negative = cytotoxic [2] -1.6% [at 19 µM] | activity change [3] -0.0263% [at 18.9 µM] | activation [9] 0.348% [at 19 µM] | activity change, negative = cytotoxicity [5] -1.43% [at 19 µM] | activity change, negative = cytotoxicity [6] -6.04% [at 19 µM] | activation [8] 0.857% [at 19 µM] | activity change, negative = cytotoxicity [7] -0.0745% [at 19 µM]

COC(OC)C(C)c1ccccc1 (stereo not drawn)
inactive: Potency [1] | Potency [2] | outcome [3] | Potency [9] | outcome [10] | Potency [5] | outcome [6] | outcome [8] | outcome [7]

— PubChem BioAssay (Tox21)
